FAS TE block: FAS thioesterase domain inhibitors, primary screen, biochemical, fluorescence intensity, uHTS. Fatty acid synthase (Homo sapiens), P49327. recombinant FAS-TE, OMFH fluorogenic substrate, fluorescence endpoint. inhibition, % at 15 µM. hit rate 0.67% among 360,000;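 active = compounds whose normalised, plate-corrected inhibition of enzyme fluorescence in the single-dose primary screen is 50% or more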
MIN6 prolif-1: inducers of MIN6 beta-cell proliferation, primary screen, ATP luminescence, uHTS; MIN6 cells proliferation, ATPlite luminescence, 48 h; cells starved in 0.2% serum; 100% = growth in 10% serum; proliferation, % at 10 µM; hit rate 0.29% among 330,000; AID 2380, 2010;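 active = compounds whose signal lies at least 3.5 SD above the mean of all wells on their plate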
MPTP inh: mitochondrial permeability transition pore inhibitors, primary screen, biochemical, isolated mouse mitochondria, absorbance; Ca2+ swelling absorbance, 30 min; inhibition, % at 10 µM; hit rate 1.4% among 360,000; AID 602449, 2012;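 active = inhibition of 50% or more, scaled per plate between neutral and stimulator controls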
NR3A LBD binder: binders of NR3A ligand-binding domain, primary screen, biophysical, differential scanning fluorimetry, uHTS. Glutamate receptor ionotropic, NMDA 3A (GRIN3A) ligand-binding domain. NR3A LBD differential scanning fluorimetry, Tm shift; 0% = protein alone, 100% = glycine-bound protein. Tm shift relative to glycine control, % at 25 µM. hit rate 2.5% among 340,000;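 active = melting temperature shift of at least 10% of the positive control shift, at one fixed dose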
pCIP destab: p/CIP-EGFP fusion destabilizers, primary screen, fluorescence, F442A cells. Q05BA5. 16 h. decrease of EGFP signal, % at 10 µM. hit rate 0.01% among 290,000;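 active = EGFP signal decrease of at least 30% at 10 µM or well 3 SD below plate mean, unless failing retest; inactive = the rest, including hits failing retest or dose response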
MIN6 prolif-2: inducers of beta-cell proliferation in MIN6, confirmation, MIN6 cells, mouse. 920 tested, under 10 active. shares compounds with MIN6 prolif-1. ATPlite luminescence, 48 h; cells kept in 0.2% serum; scaled between 0.2% and 10% serum. proliferation increase, % at 50 µM;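 active = proliferation increase above 40% at any of the four tested concentrations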
A number is an active result; . = inactive; / = not tested or not shown; ! = not active in a repeat. This is a sample that favours compounds with a hit; in the whole collection about 4.1% have one here.

SMILES	FAS TE block	MIN6 prolif-1	MPTP inh	NR3A LBD binder	pCIP destab	MIN6 prolif-2
CC(=O)c1cccc(NC(=O)C2Cc3c(-c4ccccc4Oc4ccccc4)ccnc3O2)c1 (stereo not given)	.	/	.	/	/	/
COc1ccc(N(C)S(=O)(=O)c2cccc(C(=O)Nc3ccc(OC)nc3)c2)cc1	/	.	/	/	.	/
O=c1oc2ccccc2cc1-c1nc2c(s1)CCc1ccccc1-2	.	.	.	.	.	/
COC(=O)C1=C(C)NC(C)=C([N+](=O)[O-])C1c1ccccc1C(F)(F)F (stereo not given)	.	14.1!	.	.	.	.
CCCc1c(C(=O)N/N=C/c2ccc3c(c2)OCO3)nnn1-c1nonc1N	.	/	.	/	/	/
COc1ccc(C(=O)NNS(=O)(=O)c2ccccc2)cc1	.	0.0	.	.	.	.
Clc1ccc(-c2nnc(CNC3CC3)o2)cc1	.	9.5	.	.	.	.
COc1ccc(CC(=O)N2CCN(c3ccc(C4=NNC(=O)CC4C)cc3)CC2)cc1 (stereo not given)	.	4.6	.	.	.	.
CC(C)Nc1nc(NCc2ccccc2)c2sccc2n1	.	/	.	/	/	/
Cc1ccc(-c2nn3c(C)nnc3s2)cc1NC(=O)COc1ccc(Cl)cc1	.	10.0	.	.	.	.
CCC(=O)N(C)C[C@H]1Oc2ncc(C#Cc3cccnc3)cc2C(=O)N([C@@H](C)CO)C[C@@H]1C	.	/	.	/	/	/
CCOC(=O)C1(C)CCCN(C(=O)c2ccc(OC)cc2OC)C1 (stereo not given)	.	/	.	/	/	/
COc1ncnc(-c2ccccc2)c1-c1ccccc1	.	7.8	.	.	/	.
CCOC(=O)c1c(NC(=O)CSc2nc3ccc(C)cc3[nH]2)sc2c1CC(C)(C)NC2(C)C	.	.	.	.	/	/
COC(=O)c1ccc(Cn2nnc3c(=O)[nH]c(C4CCCN(S(=O)(=O)c5ccc(C)cc5)C4)nc32)cc1 (stereo not given)	.	10.8	.	.	.	.
O=C(COc1ccccc1Cl)Nc1ccc(S(=O)(=O)Nc2ccccn2)cc1	.	0.0	.	.	.	.
O=C(NCCCn1ccnc1)/C(=C\c1cccs1)NC(=O)c1ccccc1	.	6.7	.	.	.	.
COc1ccc(CN2CC(=O)N3[C@H]4c5ccccc5OC[C@@H]4[C@H](c4ccccc4)[C@]3(C)C2=O)cc1	.	.	.	.	/	/
O=C(CN(Cc1ccccc1)C(=O)CNS(=O)(=O)c1ccc(Cl)cc1)NCC1CCCO1 (stereo not given)	.	0.0	.	.	.	.
O=C(CCC(=O)OCC(=O)c1ccc(C(F)(F)F)cc1)OCC(=O)c1ccc(C(F)(F)F)cc1	.	.	.	.	.	/
COc1cc2c(cc1OC)C1=C(C#N)CCC(=NC(=O)c3ccco3)N1CC2	.	9.8	.	.	.	.
Clc1ccccc1N1CCN(c2ncnc3nc[nH]c23)CC1	.	13.1	.	.	.	.
CC(C)[C@H](NS(=O)(=O)c1ccccc1)C(=O)OCC(=O)Nc1ccc2c(c1)OCO2	.	4.6	.	.	.	.
CCCCN(C)c1c(C)nc2ccc(C(=O)NCc3ccc4c(c3)OCO4)cn12	.	/	.	/	/	/
CCOc1ccc(NC(C(=O)Nc2cccc(C(C)=O)c2)c2ccccc2)cc1 (stereo not given)	.	.	.	.	.	/
SMILES	FAS TE block	MIN6 prolif-1	MPTP inh	NR3A LBD binder	pCIP destab	MIN6 prolif-2
CC(C)OC(=O)CC1C(=O)NCCN1C(=S)NC(=O)c1ccc(F)cc1 (stereo not given)	.	.	.	.	.	/
Fc1ccccc1N1CCN(c2ncnc3nc[nH]c23)CC1	.	11.3	.	.	.	.
Cc1ccc(Oc2nc(C(F)(F)F)nc3ccccc23)cc1	.	.	.	.	.	/
CCC(=O)N1CCc2cc(S(=O)(=O)CCC(=O)Nc3cccc(F)c3)ccc21	.	8.9	.	.	.	.
Oc1ccc(-c2nccc(-c3ccc(Cl)cc3Cl)n2)cc1	.	.	.	.	.	/
O=C1NC(c2ccc(Br)cc2)Oc2ccccc21 (stereo not given)	.	6.4	.	.	.	.
COc1ccc(C(CNC(=O)CCNC(=O)c2ccc(Br)cc2)N2CCOCC2)cc1 (stereo not given)	.	11.9	.	.	/	.
Cc1cccc(NS(=O)(=O)c2ccc(C)c(C(=O)NC3CCN(Cc4ccccc4)CC3)c2)c1	.	/	.	.	/	/
Cc1cc(C)n(CC(=O)NCc2ccccc2)c(=O)c1C#N	.	6.0	.	.	.	.
COc1cccc2cc(C(=O)NNC(=O)c3ccc(Br)cc3)c(=O)oc12	.	.	.	.	.	/
Cc1ccccc1NC(=O)C(NC1CCCCC1)C(C)C (stereo not given)	.	.	.	.	.	/
CCNC(=O)C1(C)CCN(Cc2noc(-c3c(C)noc3C)n2)C1 (stereo not given)	.	/	.	/	/	/
COc1ccc(C(=O)N2CCC(C)(C(=O)NS(=O)(=O)C3CC3)C2)cc1 (stereo not given)	.	/	.	/	/	/
O=c1ccn(-c2cccc(C(F)(F)F)c2)nc1-c1ccn(-c2ccccc2F)n1	.	9.4	.	.	.	.
CCCC1NC(=O)c2cccnc2-n2c1nc1ccc(Br)cc1c2=O (stereo not given)	.	/	.	/	/	/
O=C(/C=C/c1ccco1)NCc1ccccn1	.	9.4	.	.	.	.
COc1ccccc1C(=O)NCC(C)(C)CN=C1NS(=O)(=O)c2ccccc21	.	6.6	.	.	.	.
Cc1noc(C)c1COC(=O)c1ccc(N(C)C)cc1	.	.	.	.	.	/
Cc1cc(C)nc(NS(=O)(=O)c2ccc(NC(=O)c3ccc(S(=O)(=O)N4CC(C)OC(C)C4)cc3)cc2)n1 (stereo not given)	.	.	.	.	.	/
COc1ccc(NC(=O)CSc2ccccc2)cc1S(=O)(=O)N1CCCCC1	.	4.7	.	.	.	.
Nc1ncnc(N2CCc3ccccc32)c1[N+](=O)[O-]	.	19.5	.	.	.	.
CC(C)C[C@H](NC(=O)N1CCn2c1nc1ccccc12)C(=O)N1CCCCC1	.	12.3	.	.	.	.
OCC[C@@H]1C[C@@H](O)[C@H](O)[C@]2(CCCc3ccccc3O2)O1	.	13.7	.	.	.	.
CCCC(=O)NC(c1ccc(OC)cc1)c1c(O)ccc2ccccc12 (stereo not given)	.	.	.	.	.	/
CC1Oc2ccccc2N(CC(=O)N(Cc2ccccc2)Cc2ccccn2)C1=O (stereo not given)	.	10.1	.	.	.	.
CC(Cc1cccs1)NC(=O)c1cccs1 (stereo not given)	.	.	.	.	.	/
CCCCOC(=O)c1ccc(NC(C)=O)cc1	.	.	.	.	.	/
Fc1ccccc1N1CCN(c2ncnc3[nH]ncc23)CC1	.	.	.	.	.	/

Bioassay records deposited in PubChem by Sanford-Burnham Center for Chemical Genomics.
